From ChEMBL document CHEMBL2218924, “A broad activity screen in support of a chemogenomic map for kinase signalling research and drug discovery” (Biochem J, 2013) come the findings set out here.

The target of assay [1] is T1, Serine/threonine-protein kinase TAO2 (Homo sapiens) (UniProt Q9UL54).
T1 sequence (whole entry): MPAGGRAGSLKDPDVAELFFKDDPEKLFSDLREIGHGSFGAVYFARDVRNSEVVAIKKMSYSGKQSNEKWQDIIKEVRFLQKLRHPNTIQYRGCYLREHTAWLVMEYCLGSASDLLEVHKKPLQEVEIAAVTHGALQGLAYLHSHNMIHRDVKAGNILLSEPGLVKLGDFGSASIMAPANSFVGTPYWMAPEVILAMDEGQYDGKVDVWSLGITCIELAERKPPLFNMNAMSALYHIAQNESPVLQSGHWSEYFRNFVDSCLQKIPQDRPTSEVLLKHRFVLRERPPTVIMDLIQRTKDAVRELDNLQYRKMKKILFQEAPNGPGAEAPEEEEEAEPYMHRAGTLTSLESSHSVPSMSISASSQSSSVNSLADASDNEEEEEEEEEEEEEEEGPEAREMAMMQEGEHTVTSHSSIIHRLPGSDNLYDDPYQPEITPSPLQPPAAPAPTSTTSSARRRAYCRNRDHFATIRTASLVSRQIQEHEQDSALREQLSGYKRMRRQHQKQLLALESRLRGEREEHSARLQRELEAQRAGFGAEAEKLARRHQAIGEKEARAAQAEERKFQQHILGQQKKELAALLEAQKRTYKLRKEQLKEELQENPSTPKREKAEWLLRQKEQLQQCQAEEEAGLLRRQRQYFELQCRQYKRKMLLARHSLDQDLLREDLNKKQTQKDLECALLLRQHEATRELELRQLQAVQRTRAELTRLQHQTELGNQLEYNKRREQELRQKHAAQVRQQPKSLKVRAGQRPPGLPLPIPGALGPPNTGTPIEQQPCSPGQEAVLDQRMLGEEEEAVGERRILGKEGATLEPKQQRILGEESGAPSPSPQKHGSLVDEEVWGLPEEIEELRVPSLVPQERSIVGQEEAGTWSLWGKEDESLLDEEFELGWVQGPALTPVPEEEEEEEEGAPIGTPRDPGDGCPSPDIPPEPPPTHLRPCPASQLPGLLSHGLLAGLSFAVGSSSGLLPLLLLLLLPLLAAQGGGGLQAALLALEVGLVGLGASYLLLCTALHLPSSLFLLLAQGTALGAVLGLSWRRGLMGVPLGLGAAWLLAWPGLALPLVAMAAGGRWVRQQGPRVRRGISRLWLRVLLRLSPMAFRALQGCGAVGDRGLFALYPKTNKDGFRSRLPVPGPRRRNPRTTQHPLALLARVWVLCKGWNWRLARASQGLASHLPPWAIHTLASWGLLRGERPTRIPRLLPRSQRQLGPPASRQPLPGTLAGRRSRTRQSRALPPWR
Conditions: at 1 µM.

Assay [2] concerns the target T1, Serine/threonine-protein kinase TAO2 (Homo sapiens). Conditions: at 10 µM.
The target of assay [3] is T2, Serine/threonine-protein kinase TAO3 (Homo sapiens) (UniProt Q9H2K8).
T2 sequence (whole entry): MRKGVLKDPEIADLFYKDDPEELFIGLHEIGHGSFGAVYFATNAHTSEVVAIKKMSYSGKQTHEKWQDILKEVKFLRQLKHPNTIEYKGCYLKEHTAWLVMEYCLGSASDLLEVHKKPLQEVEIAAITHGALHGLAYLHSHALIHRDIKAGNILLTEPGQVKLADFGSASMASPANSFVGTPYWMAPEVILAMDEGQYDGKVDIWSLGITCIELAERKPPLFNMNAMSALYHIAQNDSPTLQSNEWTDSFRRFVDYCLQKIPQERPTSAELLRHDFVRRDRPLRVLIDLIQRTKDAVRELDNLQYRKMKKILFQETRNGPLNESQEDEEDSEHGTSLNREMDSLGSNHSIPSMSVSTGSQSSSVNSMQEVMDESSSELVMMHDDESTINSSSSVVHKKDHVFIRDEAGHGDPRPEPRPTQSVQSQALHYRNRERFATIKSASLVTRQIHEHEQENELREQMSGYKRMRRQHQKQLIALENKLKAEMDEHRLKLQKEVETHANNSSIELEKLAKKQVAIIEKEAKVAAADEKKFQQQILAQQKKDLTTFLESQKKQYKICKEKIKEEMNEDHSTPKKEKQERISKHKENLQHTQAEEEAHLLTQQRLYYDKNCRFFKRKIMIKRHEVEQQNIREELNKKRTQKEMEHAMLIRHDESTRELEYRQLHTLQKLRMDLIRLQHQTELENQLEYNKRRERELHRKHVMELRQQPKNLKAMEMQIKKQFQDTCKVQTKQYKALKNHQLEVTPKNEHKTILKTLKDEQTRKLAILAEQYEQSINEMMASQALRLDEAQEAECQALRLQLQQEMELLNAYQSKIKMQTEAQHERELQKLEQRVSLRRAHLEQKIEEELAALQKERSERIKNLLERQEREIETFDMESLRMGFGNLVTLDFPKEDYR
As to conditions: at 1 µM.

The target in assay [4] is T2, Serine/threonine-protein kinase TAO3 (Homo sapiens). As to conditions: at 10 µM.
The target in assay [5] is T3, Serine/threonine-protein kinase TBK1 (Homo sapiens) (UniProt Q9UHD2).
T3 sequence (whole entry): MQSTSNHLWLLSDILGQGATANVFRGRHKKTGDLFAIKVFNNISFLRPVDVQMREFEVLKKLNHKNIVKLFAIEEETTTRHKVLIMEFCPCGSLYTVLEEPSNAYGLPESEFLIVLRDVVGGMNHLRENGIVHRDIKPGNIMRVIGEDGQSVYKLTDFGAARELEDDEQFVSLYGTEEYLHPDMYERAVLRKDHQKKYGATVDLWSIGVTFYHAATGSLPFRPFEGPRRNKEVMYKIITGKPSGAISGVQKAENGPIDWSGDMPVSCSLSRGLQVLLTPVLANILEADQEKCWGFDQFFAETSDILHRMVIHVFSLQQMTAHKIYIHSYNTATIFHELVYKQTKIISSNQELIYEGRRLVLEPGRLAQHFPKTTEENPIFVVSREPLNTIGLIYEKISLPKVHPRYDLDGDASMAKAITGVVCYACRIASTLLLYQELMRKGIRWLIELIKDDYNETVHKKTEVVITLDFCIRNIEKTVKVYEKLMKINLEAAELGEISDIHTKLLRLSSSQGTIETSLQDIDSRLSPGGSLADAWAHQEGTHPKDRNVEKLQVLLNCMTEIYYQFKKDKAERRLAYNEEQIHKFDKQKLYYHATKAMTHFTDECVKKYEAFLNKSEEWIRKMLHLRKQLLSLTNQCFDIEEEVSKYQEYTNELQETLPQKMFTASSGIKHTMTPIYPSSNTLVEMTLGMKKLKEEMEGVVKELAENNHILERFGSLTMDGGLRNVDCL
Conditions: at 1 µM.

The target of assay [6] is T3, Serine/threonine-protein kinase TBK1 (Homo sapiens). As to conditions: at 10 µM.
Assay [7] concerns the target T4, TGF-beta receptor type-1 (Homo sapiens) (UniProt P36897).
T4 sequence (whole entry): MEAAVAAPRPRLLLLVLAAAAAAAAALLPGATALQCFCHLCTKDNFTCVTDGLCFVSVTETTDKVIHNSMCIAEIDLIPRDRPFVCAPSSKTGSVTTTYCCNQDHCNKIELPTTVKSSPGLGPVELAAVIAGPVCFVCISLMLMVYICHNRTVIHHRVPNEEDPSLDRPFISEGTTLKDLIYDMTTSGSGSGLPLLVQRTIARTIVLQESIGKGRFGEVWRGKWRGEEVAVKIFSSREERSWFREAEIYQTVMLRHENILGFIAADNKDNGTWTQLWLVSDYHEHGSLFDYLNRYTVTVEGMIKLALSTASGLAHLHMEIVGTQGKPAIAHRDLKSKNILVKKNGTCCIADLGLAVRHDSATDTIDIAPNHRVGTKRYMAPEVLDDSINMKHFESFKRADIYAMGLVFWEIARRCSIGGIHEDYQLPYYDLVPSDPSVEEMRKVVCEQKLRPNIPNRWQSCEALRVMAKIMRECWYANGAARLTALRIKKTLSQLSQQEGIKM
As to conditions: at 1 µM.

Assay [8] concerns the target T4, TGF-beta receptor type-1 (Homo sapiens). As to conditions: at 10 µM.
Assay [9] addresses Insulin-like growth factor 1 receptor (Homo sapiens) (UniProt P08069). As to conditions: at 1 µM.
For assay [10] the target is unchanged. Conditions: at 10 µM.
Assay [11] has as its target Insulin receptor (Homo sapiens) (UniProt P06213). As to conditions: at 1 µM.
Assay [12] shares this target. Conditions: at 10 µM.
Assay [13] shares this target. As to conditions: at 1 µM. The source holds these as a separate data set.
Assay [14] shares this target. As to conditions: at 10 µM. The source holds these as a separate data set.
In assay [15] the target is Interleukin-1 receptor-associated kinase 1 (Homo sapiens) (UniProt P51617). Conditions: at 1 µM.
The target is the same in assay [16]. Conditions: at 10 µM.
Assay [17] addresses T5, Inhibitor of nuclear factor kappa-B kinase subunit beta (Homo sapiens) (UniProt O14920).
T5 sequence (whole entry): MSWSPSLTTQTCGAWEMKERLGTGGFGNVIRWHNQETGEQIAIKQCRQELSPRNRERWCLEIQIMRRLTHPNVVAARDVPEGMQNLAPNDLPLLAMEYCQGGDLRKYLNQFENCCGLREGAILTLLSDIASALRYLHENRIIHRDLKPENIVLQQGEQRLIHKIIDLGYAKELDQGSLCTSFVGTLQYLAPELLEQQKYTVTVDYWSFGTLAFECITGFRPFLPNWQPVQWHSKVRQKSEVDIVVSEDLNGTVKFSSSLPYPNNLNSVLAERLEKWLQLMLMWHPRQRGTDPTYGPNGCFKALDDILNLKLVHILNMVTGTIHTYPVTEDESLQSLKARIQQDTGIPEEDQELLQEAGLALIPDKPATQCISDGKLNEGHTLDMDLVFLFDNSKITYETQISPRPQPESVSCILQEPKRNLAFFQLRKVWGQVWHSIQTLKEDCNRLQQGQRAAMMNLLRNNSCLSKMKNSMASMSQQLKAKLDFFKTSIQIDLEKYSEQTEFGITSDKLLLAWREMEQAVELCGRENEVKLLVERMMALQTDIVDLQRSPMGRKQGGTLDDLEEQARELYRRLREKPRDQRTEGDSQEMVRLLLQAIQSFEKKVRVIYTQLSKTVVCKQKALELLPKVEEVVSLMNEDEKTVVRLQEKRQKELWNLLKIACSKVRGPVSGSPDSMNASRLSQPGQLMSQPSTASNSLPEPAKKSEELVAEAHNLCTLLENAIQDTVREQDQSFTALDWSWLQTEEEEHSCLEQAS
As to conditions: at 1 µM.

Assay [18] deals with T5, Inhibitor of nuclear factor kappa-B kinase subunit beta (Homo sapiens). Conditions: at 10 µM.

Sequence of Insulin receptor (Homo sapiens) (P06213 28-758 limits assumed): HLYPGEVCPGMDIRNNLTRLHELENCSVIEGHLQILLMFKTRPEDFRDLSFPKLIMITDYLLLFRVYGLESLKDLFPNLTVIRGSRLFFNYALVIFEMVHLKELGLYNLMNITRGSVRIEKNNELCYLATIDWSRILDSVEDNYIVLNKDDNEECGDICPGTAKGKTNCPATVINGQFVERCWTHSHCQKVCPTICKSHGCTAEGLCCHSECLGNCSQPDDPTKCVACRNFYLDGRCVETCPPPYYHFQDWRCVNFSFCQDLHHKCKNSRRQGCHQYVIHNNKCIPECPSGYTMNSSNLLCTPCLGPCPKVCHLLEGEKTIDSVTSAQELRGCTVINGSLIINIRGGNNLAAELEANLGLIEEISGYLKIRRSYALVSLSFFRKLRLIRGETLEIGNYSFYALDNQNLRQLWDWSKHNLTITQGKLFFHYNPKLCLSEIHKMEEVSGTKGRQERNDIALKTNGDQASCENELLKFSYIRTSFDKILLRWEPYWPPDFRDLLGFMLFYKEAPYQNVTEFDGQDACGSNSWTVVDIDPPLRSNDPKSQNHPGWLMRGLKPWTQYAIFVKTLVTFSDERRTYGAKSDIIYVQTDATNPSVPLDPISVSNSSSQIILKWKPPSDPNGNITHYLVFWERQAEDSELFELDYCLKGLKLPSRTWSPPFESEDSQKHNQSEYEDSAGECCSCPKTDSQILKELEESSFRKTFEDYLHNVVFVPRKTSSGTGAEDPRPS
Sequence of Insulin receptor (Homo sapiens) (P06213 763-1382 limits assumed): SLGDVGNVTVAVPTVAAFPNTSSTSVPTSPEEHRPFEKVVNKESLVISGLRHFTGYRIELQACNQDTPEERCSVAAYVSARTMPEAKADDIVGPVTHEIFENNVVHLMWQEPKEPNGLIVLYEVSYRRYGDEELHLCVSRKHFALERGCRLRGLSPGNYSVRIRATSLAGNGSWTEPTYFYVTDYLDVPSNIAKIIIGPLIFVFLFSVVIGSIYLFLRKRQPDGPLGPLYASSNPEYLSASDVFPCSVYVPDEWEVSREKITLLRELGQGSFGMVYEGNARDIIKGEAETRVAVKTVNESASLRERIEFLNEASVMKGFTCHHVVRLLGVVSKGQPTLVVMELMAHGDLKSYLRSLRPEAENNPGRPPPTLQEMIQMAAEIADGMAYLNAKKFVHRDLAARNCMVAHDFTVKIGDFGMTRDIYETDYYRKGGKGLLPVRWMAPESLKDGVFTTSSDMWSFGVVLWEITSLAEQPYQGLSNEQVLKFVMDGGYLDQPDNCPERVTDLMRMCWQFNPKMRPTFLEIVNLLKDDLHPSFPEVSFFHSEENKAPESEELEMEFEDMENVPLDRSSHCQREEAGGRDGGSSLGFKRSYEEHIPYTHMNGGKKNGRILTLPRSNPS
Sequence of Interleukin-1 receptor-associated kinase 1 (Homo sapiens) (P51617 whole entry, looked up): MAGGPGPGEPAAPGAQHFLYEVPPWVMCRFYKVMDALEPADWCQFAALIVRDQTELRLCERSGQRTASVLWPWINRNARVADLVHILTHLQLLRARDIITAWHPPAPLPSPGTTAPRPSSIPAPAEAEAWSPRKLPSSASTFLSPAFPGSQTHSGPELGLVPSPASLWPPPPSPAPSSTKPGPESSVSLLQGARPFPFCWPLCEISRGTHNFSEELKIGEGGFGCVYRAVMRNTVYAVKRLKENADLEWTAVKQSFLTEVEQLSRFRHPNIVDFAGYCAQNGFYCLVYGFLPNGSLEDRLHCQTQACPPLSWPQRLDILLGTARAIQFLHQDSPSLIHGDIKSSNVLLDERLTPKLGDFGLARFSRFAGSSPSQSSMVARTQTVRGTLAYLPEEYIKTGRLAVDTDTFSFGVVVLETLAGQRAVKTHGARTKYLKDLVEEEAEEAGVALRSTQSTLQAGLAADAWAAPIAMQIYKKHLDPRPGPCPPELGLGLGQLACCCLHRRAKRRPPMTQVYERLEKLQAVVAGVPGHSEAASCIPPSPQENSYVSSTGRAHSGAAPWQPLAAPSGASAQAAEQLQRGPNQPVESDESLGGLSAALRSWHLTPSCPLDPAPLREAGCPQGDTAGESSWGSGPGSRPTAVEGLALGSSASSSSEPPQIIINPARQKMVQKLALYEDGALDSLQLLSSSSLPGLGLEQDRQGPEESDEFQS
Sequence of Insulin-like growth factor 1 receptor (Homo sapiens) (P08069 31-736 limits assumed): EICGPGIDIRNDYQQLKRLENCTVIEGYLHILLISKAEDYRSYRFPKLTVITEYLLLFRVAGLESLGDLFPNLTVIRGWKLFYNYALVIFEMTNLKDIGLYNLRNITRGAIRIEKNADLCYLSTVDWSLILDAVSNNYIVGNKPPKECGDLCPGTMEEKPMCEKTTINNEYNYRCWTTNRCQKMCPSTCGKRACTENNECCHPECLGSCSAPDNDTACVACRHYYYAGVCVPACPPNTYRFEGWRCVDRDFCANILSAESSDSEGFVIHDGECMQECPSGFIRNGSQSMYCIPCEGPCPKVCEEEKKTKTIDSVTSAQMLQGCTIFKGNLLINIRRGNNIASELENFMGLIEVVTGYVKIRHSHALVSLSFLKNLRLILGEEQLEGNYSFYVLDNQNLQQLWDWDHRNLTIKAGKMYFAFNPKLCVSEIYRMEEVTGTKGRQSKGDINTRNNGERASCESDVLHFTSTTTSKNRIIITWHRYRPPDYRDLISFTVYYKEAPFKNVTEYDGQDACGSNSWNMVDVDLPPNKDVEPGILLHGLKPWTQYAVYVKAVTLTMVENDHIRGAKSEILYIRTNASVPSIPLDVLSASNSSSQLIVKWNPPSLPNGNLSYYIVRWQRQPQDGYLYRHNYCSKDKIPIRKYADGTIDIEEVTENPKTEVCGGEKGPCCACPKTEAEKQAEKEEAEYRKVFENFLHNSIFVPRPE
Sequence of Insulin-like growth factor 1 receptor (Homo sapiens) (P08069 741-1367 limits assumed): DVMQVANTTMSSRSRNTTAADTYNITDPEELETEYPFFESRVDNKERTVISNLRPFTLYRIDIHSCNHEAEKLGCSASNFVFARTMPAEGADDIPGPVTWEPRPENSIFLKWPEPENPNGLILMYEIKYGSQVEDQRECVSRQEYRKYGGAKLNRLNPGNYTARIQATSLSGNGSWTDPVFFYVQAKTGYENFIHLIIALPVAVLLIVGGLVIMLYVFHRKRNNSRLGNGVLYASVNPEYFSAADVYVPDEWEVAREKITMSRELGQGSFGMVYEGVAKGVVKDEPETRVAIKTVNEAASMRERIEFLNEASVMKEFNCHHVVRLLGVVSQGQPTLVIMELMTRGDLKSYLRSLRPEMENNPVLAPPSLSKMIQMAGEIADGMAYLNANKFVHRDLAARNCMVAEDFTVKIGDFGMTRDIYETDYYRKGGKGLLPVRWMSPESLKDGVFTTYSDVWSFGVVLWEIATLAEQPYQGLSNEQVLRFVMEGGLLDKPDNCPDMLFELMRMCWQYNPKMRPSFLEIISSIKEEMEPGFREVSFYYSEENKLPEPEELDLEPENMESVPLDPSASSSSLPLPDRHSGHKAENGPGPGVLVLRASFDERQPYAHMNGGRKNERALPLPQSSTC

As usually defined, the residual activity is the signal under treatment as a percentage of the control signal. On to `COc1cc(OC)c(/C=C2\C(=O)Nc3ccccc32)c(OC)c1`, for which the residual activity in assay [1] was determined as 104%; in [2], 81%; in assay [3], 90%; in assay [4], 68%; in [5] it was 61%; in [6], 56%. Also, the residual activity stood at 79% in assay [7]; 81% in [8]; 95% in assay [9]; 98% in assay [10]; 82% in assay [11]; 86% in assay [12]. The residual activity in assay [13] was 98%; in [14] it was 91%; in [15], 100%; in assay [16], 103%.

For the compound `O=C1c2ccccc2-c2nc3nnnn3nc21`, the residual activity in assay [1] worked out at 111%; in assay [2] it was 103%; in assay [6], 83%; in [17], 111%; in assay [18] it was 81%; in assay [11], 121%. Further, the residual activity came out at 102% in [12]; 104% in assay [13]; 109% in assay [14]; 109% in [15]; 103% in assay [16].

Take `N/C(=N\[N+](=O)[O-])N/N=C\c1ccc(-c2cccc([N+](=O)[O-])c2)o1`: the residual activity in [3] stood at 96%; in assay [4], 93%; in assay [5] it was 94%; in [6], 72%; in [7], 98%; in assay [8] it was 98%. Moreover, in assay [18], the residual activity was 99%.
